The results in this text go back to PubChem BioAssay.

Where “and” joins values, the source holds several entries; their conditions need not be identical. Equal values may be shown once. Values without a mark were called inactive. How the calls were made is not given here.

A short description of this experiment: inhibitors of hydroxyurea-induced Chk1 phosphorylation, primary screen, imaging, HeLa, phospho-Chk1 nuclear intensity (AID 1187). Further: test concentration not given here. As to conditions: hydroxyurea-induced phospho-Chk1 immunofluorescence imaging, higher = more signal.
`C=CCN(C(=O)C(c1cccs1)N(CCOCCO)C(=O)/C=C\C(=O)O)c1ccc(OC)cc1` (stereo unspecified): the z-score is -0.197 and -0.573.

For the compound `C=CCN1C(=O)[C@]2(O[C@H](CCn3cc(CCO)nn3)[C@@H]([Si](C)(C)c3ccc(OC)cc3)[C@@H]2C)c2cc(N3C(=O)c4cccc5cccc3c45)ccc21`, the z-score was -1.8 and -1.3.

As to `C=CCN(Cc1ccccc1)C(=O)C(c1cccs1)N(C(=O)/C=C\C(=O)O)c1ccc(CCO)cc1` (stereo unspecified), the z-score was 0.404 and 0.592.

With `C=CCN(C(=O)C1N(CCOCCO)C(=O)C2C(C(=O)O)C3C=CC21O3)C(C)(C)C` (stereo unspecified), the z-score is -0.47 and 0.312.

As to `C=CC[C@H](O)c1ccc(OCCO)cc1`, the z-score is 0.313 and 0.469.

Turning to `C=CCN(CCCC)C(=O)C(c1cccs1)N(CCOCCO)C(=O)/C=C\C(=O)O` (stereo unspecified), the z-score is 0.132 and 1.47.

In the case of `C=CCN(CCCC)C(=O)C(c1cccs1)N(C(=O)/C=C\C(=O)O)c1ccc(CCO)cc1` (stereo unspecified), the z-score is 1.04 and 0.345.

Turning to `C=CCN(Cc1ccccc1)C(=O)C1N(CCCCCCO)C(=O)C2C(C(=O)O)C3C=CC21O3` (stereo unspecified), the z-score was 0.798 and 0.751.

As for `C[N+](C)(C)CCCCCCNC(=O)[C@@H]1C[C@@H]2C(=O)N[C@@H](CCCC[N+](C)(C)C)C(=O)N2[C@@H]1c1ccc(O)cc1`, the z-score is 0.424 and 0.327.

For `C=CCN(Cc1ccccc1)C(=O)C(c1cccs1)N(C(=O)/C=C\C(=O)O)c1c(Cl)cccc1CO` (stereo unspecified), the z-score was 0.0032 and 0.521.

With `CC(C)OC(=O)C=C1C[C@@H](c2ccccc2)O[C@@H](c2ccccc2)O1`, the z-score is -0.687 and -0.132.

In the case of `CCOC(=O)c1ccc(NC(=O)O[C@H]2[C@H](OC(=O)Nc3ccccc3)[C@@H](OC(=O)Nc3ccccc3)[C@@H](OC)O[C@@H]2CO)cc1`, the z-score was 0.161 and -0.827.

Regarding `CC(C)OC(=O)C=C1C[C@@H](c2cccc(C(F)(F)F)c2)O[C@@H](c2cccc(C(F)(F)F)c2)O1`, the z-score was -0.854 and -0.46.

`C=CCN(Cc1ccccc1)C(=O)C1N(c2ccc(CCO)cc2)C(=O)C2C(C(=O)O)C3C=CC21O3` (stereo unspecified): the z-score was -0.0077 and -0.58.

In the case of `C[N+](C)(C)CCCCNC(=O)[C@H]1C[C@H]2C(=O)N[C@@H](CCCC[N+](C)(C)C)C(=O)N2[C@H]1c1cccc(OCCO)c1`, the z-score is -0.771 and -0.16.

For `C=C[C@H](OC)[C@@H](O)c1ccc(O)c(F)c1`, the z-score was -0.132 and -0.265.

Take `C=C[C@@H](OC)[C@H](O)c1ccc(O)c(F)c1`: the z-score was 0.496 and 0.357.

For `C=C[C@H](C)[C@@H](O)c1ccc(OCCO)cc1`, the z-score is 0.121 and -0.859.

For `C=CCN(CCCCC)C(=O)C(c1cccs1)N(CCOCCO)C(=O)/C=C\C(=O)O` (stereo unspecified), the z-score is 0.425 and 0.965.

`C=CCN(C(=O)C(c1cccs1)N(CCOCCO)C(=O)/C=C\C(=O)O)C(C)(C)C` (stereo unspecified): the z-score was -0.124 and 0.0803.

Consider `C=CCN(CCCCC)C(=O)C1N(CCCCCCO)C(=O)C2C(C(=O)O)C3C=CC21O3` (stereo unspecified), for which the z-score is 0.616 and 0.8.

For `C=CCN(CCCC)C(=O)C1N(c2ccc(CCO)cc2)C(=O)C2C(C(=O)O)C3C=CC21O3` (stereo unspecified), the z-score is -0.173 and -0.502.

On to `C=CCN(CCCCC)C(=O)C(c1cccs1)N(C(=O)/C=C\C(=O)O)c1c(Cl)cccc1CO` (stereo unspecified), for which the z-score is 0.728 and 0.468.

In the case of `C=CC[C@@H](O)c1ccc(O)c(F)c1`, the z-score was -0.268 and -0.321.

On to `C=C[C@@H](C)[C@H](O)c1ccc(O)c2ccccc12`, for which the z-score is 0.0888 and 0.837.

As for `CC(C)[Si]1(C(C)C)OCc2cc(CCCc3cc4c(c(CCc5ccccc5)n3)[Si](C(C)C)(C(C)C)OC4)nc(CCc3ccccc3)c21`, the z-score is -0.625 and -0.0158.
